Rv3671c protease = inhibits the M. tuberculosis serine protease Rv3671c; P9WHR9; inhibition, % at 5.96 µM; 320,000 compounds, 0.048% hits; in the data active = inhibition above about 38%;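 also: extracellular domain of Rv3671c used as enzyme; 0% = enzyme with DMSO and 100% = no enzyme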
BioA inh = BioA (M. tuberculosis) enzyme inhibition; purified M. tuberculosis BioA enzyme, plate reader; inhibition, % at 9.99 µM; 360,000 compounds, 0.096% hits; in the data active = inhibition above about 40%
FadD28 FP inh = M. tuberculosis FadD28 bisubstrate binding inhibition; 360,000 compounds, 0.22% hits; inhibition, % at 12.5 µM; FadD28 bisubstrate probe binding, fluorescence polarization; AID 588549; in the data active = inhibition above about 8.5%, passing the limit was not always enough
Mtb FBA inh = inhibitors of M. tuberculosis fructose-bisphosphate aldolase; AID 588726; inhibition, % at 1 µM; purified M. tuberculosis FBA, fluorescence read-out; 360,000 compounds, 2.3% hits; P9WQA3; in the data active = inhibition above about 27%;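 also: 0% = vehicle and 100% = reference inhibitor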
Target sequence (P9WQA3 whole entry, looked up): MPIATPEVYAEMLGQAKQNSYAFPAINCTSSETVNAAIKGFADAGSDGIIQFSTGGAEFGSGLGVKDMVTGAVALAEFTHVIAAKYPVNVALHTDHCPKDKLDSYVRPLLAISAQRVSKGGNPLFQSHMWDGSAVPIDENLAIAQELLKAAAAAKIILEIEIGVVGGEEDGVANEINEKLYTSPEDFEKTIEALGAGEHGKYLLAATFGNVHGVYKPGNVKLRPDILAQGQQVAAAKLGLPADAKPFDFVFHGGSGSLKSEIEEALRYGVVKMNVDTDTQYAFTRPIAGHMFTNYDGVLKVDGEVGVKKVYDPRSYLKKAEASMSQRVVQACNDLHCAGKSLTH
GDH-TPI inh = inhibits GDH-TPI coupling enzymes, artifact for Mtb FBA screen. inhibition, % at 4.8 µM. AID 588335. 360,000 compounds, 1.2% hits. GDH-TPI coupled enzyme counterscreen, NADH absorbance; in the data active = inhibition above about 30%;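 also: 0% = DMSO wells and 100% = wells lacking the enzyme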
The depositor's hits bear a star. A selection: hits, their analogues and other compounds. The true share with any hit is near 3%.

What do the screens show for `COC(=O)C1=CN(CC2CCCO2)C=C(C(=O)OC)C1c1ccccc1C(F)(F)F` (stereo unspecified)?
Rv3671c protease: -5.0; BioA inh: -1.0; FadD28 FP inh: -4.2; Mtb FBA inh: 158.3*; GDH-TPI inh: 6.2

What do the screens show for `COc1ccc(/C=C(/NC(=O)c2ccccc2OC)C(=O)Nc2ccc(C(=O)O)cc2)cc1`?
Rv3671c protease: 1.9; BioA inh: -0.4; FadD28 FP inh: -0.4; Mtb FBA inh: -2.9; GDH-TPI inh: 19.2

Results for COc1ccc(NC(=O)CN2CCN(c3ccccn3)CC2)cc1Cl ?
Rv3671c protease: -0.3; BioA inh: 1.5; FadD28 FP inh: -3.1; Mtb FBA inh: active; GDH-TPI inh: -2.6

What do the screens show for `O=c1[nH]c2cc3c(cc2cc1CN(Cc1ccccc1)Cc1nnnn1Cc1ccco1)OCCO3`?
BioA inh: -2.1; FadD28 FP inh: -4.1; Mtb FBA inh: 19.6; GDH-TPI inh: 17.1

Results for Fc1ccccc1-c1nc2ncccc2o1 ?
Rv3671c protease: -7.5; BioA inh: -0.9; FadD28 FP inh: -1.4; Mtb FBA inh: 6.3; GDH-TPI inh: -3.1

What do the screens show for `COc1cc(C(=O)Nc2cc(-c3cn4cccnc4n3)ccc2C)cc(OC)c1OC`?
Rv3671c protease: 1.5; BioA inh: 0.2; FadD28 FP inh: -0.8; Mtb FBA inh: active; GDH-TPI inh: 12.0

How did CN1C(=O)c2cc(NC(=O)C3CCCC3)ccc2OC[C@H]2O[C@H](CC(=O)NCC(F)(F)F)CC[C@@H]21 do in these assays?
BioA inh: -0.8

Results for Cc1ccc(NC(=O)C2CCCN(S(=O)(=O)c3c(C)noc3C)C2)c(Br)c1 (stereo unspecified) ?
Rv3671c protease: 4.8; BioA inh: -1.6; FadD28 FP inh: -2.5; Mtb FBA inh: 2.7; GDH-TPI inh: 8.3

How did O=C(N[C@@H]1CC[C@H](CCNS(=O)(=O)c2ccc(Cl)cc2)O[C@@H]1CO)c1cccnc1 do in these assays?
BioA inh: 5.5

Results for CCCCN(CCO)c1ncnc2sc(-c3ccccc3)cc12 ?
Rv3671c protease: -16.5; BioA inh: 0.7; FadD28 FP inh: -1.2; Mtb FBA inh: 14.3; GDH-TPI inh: 31.0*

What do the screens show for `COCCn1c(=N)c(C(=O)NCCc2ccccc2)cc2c(=O)n3cccc(C)c3nc21`?
Rv3671c protease: 5.9; FadD28 FP inh: -3.6; Mtb FBA inh: 117.4*; GDH-TPI inh: -1.9

Results for O=C(O)CCC(=O)Nc1ccc(-c2nc3ccc(C(=O)c4ccccc4)cc3[nH]2)cc1 ?
Rv3671c protease: -20.2; BioA inh: 4.1; FadD28 FP inh: -21.4; Mtb FBA inh: 0.7; GDH-TPI inh: 38.4*

Results for Cc1ccc2nc(C3CCCCC3)c(Cc3cccc(Cl)c3)n2c1 ?
BioA inh: 0.8; FadD28 FP inh: -3.1; Mtb FBA inh: 145.2*

What do the screens show for `Cc1ccc(S(=O)(=O)N(C)C[C@@H]2OCCCC[C@@H](C)Oc3ccc(NC(=O)Nc4ccc5c(c4)OCO5)cc3C(=O)N([C@@H](C)CO)C[C@@H]2C)cc1`?
BioA inh: -3.5

Results for COc1ccc2nc(NC(=O)c3ccc(NS(=O)(=O)c4cccs4)cc3)sc2c1 ?
Rv3671c protease: -94.5; BioA inh: -2.0; FadD28 FP inh: -1.5; Mtb FBA inh: 21.2; GDH-TPI inh: 39.5*

What do the screens show for `Cc1cc(N2CCOCC2)n2cc(-c3ccccc3)nc2n1`?
Rv3671c protease: 14.1; FadD28 FP inh: -2.1; Mtb FBA inh: 8.0; GDH-TPI inh: 2.4

Results for COC(=O)c1ccc(COc2ccc(/C=N/NC(N)=S)cc2)o1 ?
Rv3671c protease: -2.9; BioA inh: -0.9; FadD28 FP inh: 50.6*; Mtb FBA inh: -1.4; GDH-TPI inh: 21.4

Results for COc1ccccc1C(=O)N/C(=C\c1cn(C)c2ccccc12)C(=O)NCCCN1CCOCC1 ?
Rv3671c protease: -6.9; BioA inh: 2.3; FadD28 FP inh: -3.2; Mtb FBA inh: -2.0; GDH-TPI inh: 36.2*

Results for Cc1c(C(=O)N/N=C/c2ccc(O)cc2)sc(=S)n1C ?
Rv3671c protease: -14.7; FadD28 FP inh: -1.9; Mtb FBA inh: -3.3; GDH-TPI inh: 43.0*

How did O=C(N/N=C/c1ccc(O)cc1)c1cccc(N/N=C/c2ccc(O)cc2)c1 do in these assays?
Rv3671c protease: -0.8; BioA inh: -1.3; FadD28 FP inh: -2.6; Mtb FBA inh: -0.8; GDH-TPI inh: 36.9*

How did N#CC(C#N)=C1C=CC=CN1/C(=C\c1ccco1)C(=O)c1ccc(Br)cc1 do in these assays?
Rv3671c protease: -35.6; FadD28 FP inh: -10.6; Mtb FBA inh: -0.6; GDH-TPI inh: 37.4*

Results for C/C(=N\NC(=O)c1ccccc1Cl)c1c(O)n(C2CCCCC2)c(=O)[nH]c1=O ?
Rv3671c protease: 3.4; BioA inh: -0.5; FadD28 FP inh: -0.1; Mtb FBA inh: -6.2; GDH-TPI inh: 37.1*

How did O=[N+]([O-])c1ccc(C[n+]2cccc3ccccc32)cc1 do in these assays?
Rv3671c protease: 11.7; FadD28 FP inh: -4.8; Mtb FBA inh: -3.6; GDH-TPI inh: 12.9

What do the screens show for `COc1cc(/C=C(\C#N)C(=O)c2ccc(O)c(O)c2)cc(I)c1O`?
Rv3671c protease: -47.2; BioA inh: 0.7; FadD28 FP inh: 12.1*; Mtb FBA inh: -5.5; GDH-TPI inh: 54.6*

Results for C[C@@H]1CCCCO[C@H](CN(C)Cc2ccc(C(=O)O)cc2)[C@H](C)CN([C@@H](C)CO)C(=O)c2cc(NC(=O)Cc3ccccc3)ccc2O1 ?
BioA inh: -2.3

How did N#Cc1c(-c2ccccc2Cl)c2c([nH]c1=O)-c1ccccc1OC2 do in these assays?
Rv3671c protease: -1.9; BioA inh: -0.6; FadD28 FP inh: -23.3; Mtb FBA inh: active; GDH-TPI inh: 26.9

Results for CNc1cncc(-c2ccc(OC)cc2)n1 ?
BioA inh: 0.6; FadD28 FP inh: -0.5; Mtb FBA inh: 172.4*; GDH-TPI inh: 19.5

Results for O=C(CNc1ccc2c(c1)OCO2)N/N=C\c1cn(Cc2ccccc2)c2ccccc12 ?
Rv3671c protease: 1.5; BioA inh: -1.1; FadD28 FP inh: -3.7; Mtb FBA inh: 0.7; GDH-TPI inh: 30.9*

What do the screens show for `N#CC(C#N)=C1C=CC=CN1/C(=C\c1ccco1)C(=O)c1ccccc1`?
Rv3671c protease: -29.2; FadD28 FP inh: -0.5; Mtb FBA inh: 2.6; GDH-TPI inh: 33.8*

Results for CNc1ccc(/C=C\CCCO)cn1 ?
BioA inh: -1.5; FadD28 FP inh: -2.0; Mtb FBA inh: 114.9*; GDH-TPI inh: 23.4

How did COc1cccc(-c2nnc(SCc3nc4ccccc4[nH]3)n2N)c1 do in these assays?
Rv3671c protease: -9.4; FadD28 FP inh: -2.8; Mtb FBA inh: 0.2; GDH-TPI inh: 10.0

What do the screens show for `Cc1nc2c(C(=O)O)cnn2c(C)c1Cc1ccccc1F`?
Rv3671c protease: 3.8; BioA inh: 3.1; FadD28 FP inh: 1.3; Mtb FBA inh: 9.9; GDH-TPI inh: 4.9

How did CCN(Cc1ccccc1)c1ccc(/C=N/N=C(N)N)cc1 do in these assays?
Rv3671c protease: 8.8; BioA inh: 2.3; FadD28 FP inh: 3.5; Mtb FBA inh: 16.0; GDH-TPI inh: 23.6

How did COc1ccc(S(=O)(=O)N(C)C[C@@H]2Oc3ccc(NC(=O)Nc4cccc5ccccc45)cc3C(=O)N([C@@H](C)CO)C[C@H]2C)cc1 do in these assays?
BioA inh: -2.1

Results for C/C(=N\NC(=O)c1ccccc1O)c1c(O)n(Cc2ccccc2)c(=O)[nH]c1=O ?
Rv3671c protease: 6.3; BioA inh: 2.5; FadD28 FP inh: inconclusive; Mtb FBA inh: 7.5; GDH-TPI inh: 46.8*

How did O=C(NCC1CCCO1)c1ccc2c(c1)N(Cc1ccccc1)C(=O)CS2 (stereo unspecified) do in these assays?
Rv3671c protease: -1.9; BioA inh: 1.6; FadD28 FP inh: -0.6; Mtb FBA inh: -3.0; GDH-TPI inh: 2.2

Screening results as filed in PubChem BioAssay.
